About 3,300 (0.97%) of roughly 340,000 compounds were called active. About 9% were inconclusive and are not listed. The call rests on the fitted dose curve; in most records, active means well fitted inhibition curve with a large enough effect; inconclusive means small, poorly fitted or top-dose-only effect, or effect the other way; inactive means flat fitted curve, though single readings scatter. Some of the results follow.
Potency means the concentration at half of the fitted maximal effect.

A short description of this experiment: qHTS Assay for Modulators of miRNAs and/or Inhibitors of miR-21. Further: nearly all actives have a fitted effect of over 55% in size. The conditions noted are these: HeLa miR-21-FLuc reporter, luciferase luminescence, 48 h; actives lower the signal. The text has this:
MLSCN Grant: 1 R21 NS059478-01 Assay Provider: Qihong Huang, The Wistar Institute NCGC Assay Overview: MicroRNAs (miRNAs) are endogenously encoded small (~20-25 nucleotides), nonprotein-coding RNAs that are involved in post-transcriptional repression of target messenger RNAs (mRNAs) (Le and Hannon, 2004). Estimated to be involved in the regulation of 30% of all protein-coding mRNAs (Filipowicz et al., 2008), miRNAs play a significant role in many biological processes including cellular differentiation and tissue development (Ghildiyal and Zamore, 2009).
NCGC Assay Protocol Summary: Reagents: HeLa cells stably expressing firefly luciferase (FLuc) under the control of a CMV promoter (upstream) and a miR-21 binding sequence directly downstream of the gene. These cells endogenously express miR-21. Control compounds used were compound C3 (provided by collaborator), N6-phenyladenosine (MP Biomedicals, 0215379625), and DMSO. Assay Summary: 6uL of HeLa miR-21-FLuc cells in assay buffer (DMEM, Invitrogen #21063-029; 10% FBS, HyClone #SH30071.03) were dispensed at 2000cells/well (3.3 x 10^5 cells/mL) into Greiner solid-white TC-treated 1536-well plates using a Multidrop Combi (Thermo Fisher Scientific). Plates were incubated for one hour at 37 degree Celsius, 95% humidity, 5% CO2. These assay plates were then treated with 23nL of compound or DMSO using a Kalypsys pin tool, which allows for delivery of a 24-point titration of each compound to the assay plate, with a final compound concentration ranging from approximately 40uM to 5pM. Assay plates were then incubated for 48 hours. After incubation, plates were allowed to come to RT for one hour prior to delivery of 3uL of 3X luciferase detection reagent. After a 15 minute incubation to allow for cell lysis, luciferase activity was measured using a ViewLux CCD imager (PerkinElmer), with an average exposure time of 2-12 seconds. Keywords: NIH Roadmap, MLPCN, MLSMR, qHTS, miR-21, microRNA, firefly luciferase, FLuc.
Regarding `CC(C)n1cnc2cc(NCc3ccco3)ccc21`, the Potency is 11.7 µM (active). Next, `CCOC(=O)c1c(C)[nH]c2cc(Br)c(O)cc12`: 16.5 µM (active); `Cc1ccc(-c2onc3ccc(C(=O)O)cc23)cc1`: 1.17 µM (active); `Cc1c(-c2nsc(NC(=O)c3cccs3)n2)nnn1-c1ccc(Cl)cc1`: 2.07 µM (active). Regarding `Clc1ccc(SCc2cn3ccccc3n2)cc1`, the Potency was 4.65 µM (active). With `CC(C)(C)c1ccc(NC(=O)c2ccc(=O)[nH]n2)cc1`, the Potency was 0.826 µM (active). Next, `O=C(NCc1ccccc1)c1cccc(COc2ccc3c(c2)CCC3)c1`: 0.585 µM (active); `Cc1cccnc1Nc1nc(-c2ccc(O)cc2)cs1`: 3.29 µM (active); `O/N=C/c1ccc(OCc2ccccc2)c(Br)c1`: 3.69 µM (active).

In the case of `O=C(Nc1cc(F)c(Br)cc1F)c1ccc(Cl)cc1`, the Potency was 3.29 µM (active).

As to `O=C(CSc1ncccc1-c1nc2ccccc2[nH]1)N1CCc2ccccc21`, the Potency was 5.21 µM (active). As to `COc1ccnc(Oc2ccc3ccccc3c2)c1C#N`, the Potency is 2.93 µM (active). For `Cc1nnc(SCc2nc3ccccc3s2)n1-c1ccccc1` the value was 16.5 µM (active).

Take `COc1ccc(/C(N)=N/OC(=O)CSc2ccccc2)cc1OC`: the Potency is 8.26 µM (active). Next, `CC(C)c1ccc(/C=C/C(=O)N2CCOCC2)cc1`: 2.93 µM (active); `O=C(Nc1cc2c(cc1Cl)OCCO2)c1ccco1`: 6.56 µM (active). For `CC(C)(C)C(=O)Nc1ccc(C(=O)OC2CCCCC2)cc1` the value was 0.927 µM (active); for `Cc1cc(C)c(C#N)c(SCc2nnc(-c3ccccc3[N+](=O)[O-])o2)n1`, 3.69 µM (active).

Consider `CCSc1ccccc1C(=O)Nc1ccc(-c2nc3ccccc3s2)c(O)c1`, for which the Potency was 3.69 µM (active).

For the compound `O=C(Nc1ccc2c(c1)CCC2)c1cccc(F)c1`, the Potency was 4.14 µM (active). Take `Cn1cc(Cl)c(C(=O)N/N=C/c2ccc3c4c(cccc24)CC3)n1`: the Potency is 1.65 µM (active). For `COc1ccc2c(CC(=O)N3CCc4ccccc43)coc2c1` the value was 2.93 µM (active); for `N/C(Cc1cccc2ccccc12)=N\OC(=O)Cc1cccs1`, 11.7 µM (active); for `Cc1ccc2nc(-c3ccc(Cl)c(NC(=O)c4ccc5c(c4)OCCO5)c3)oc2c1`, 7.36 µM (active). Take `Nc1c(C(=O)c2cccs2)sc2nsc(SCCN3CCCCC3)c12`: the Potency is 4.14 µM (active). On to `CCNc1nc(NCC)nc(N/N=C/c2ccc(O)c(O)c2)n1`, for which the Potency was 18.5 µM (active). Next, `C=CCn1c(SCC(N)=O)nnc1-c1cc2c(s1)CCC(CC)C2` (stereo not drawn): 13.1 µM (active); `Cc1cnc(C(=O)Nc2ccc(C(C)C)cc2)cn1`: 1.65 µM (active); `O=C(COc1ccc(F)cc1Br)N1CCc2ccccc21`: 1.26 µM (active). Turning to `O=C(Nc1cccc2ccccc12)N1N=CCC1c1ccccc1` (stereo not drawn), the Potency is 6.56 µM (active). Next, `Cc1ccn2c(Nc3ccc4c(c3)OCCO4)c(-c3ccc(Cl)s3)nc2c1`: 13.1 µM (active). For `COc1ccc2nc(NC(=O)c3cccnc3SC)sc2c1` the value was 2.93 µM (active); for `CCOc1ccc(-c2cn3nc(CC(C)C)sc3n2)cc1`, 2.93 µM (active); for `Cn1c(-c2cc3ccc(OC(=O)C(C)(C)C)cc3oc2=O)nc2ccccc21`, 3.69 µM (active).

Turning to `Cc1c(Br)c(C(=O)N2CCc3ccccc32)nn1C`, the Potency was 5.21 µM (active).

On to `Cc1ccc(C(=O)O/N=C(\N)c2cccnc2)cc1[N+](=O)[O-]`, for which the Potency is 7.36 µM (active). Next, `Cc1ccsc1C(=O)OCC(=O)NCCC1=CCCCC1`: 18.5 µM (active). Next, `CCN(CC)C(=O)c1cc2sc3ccccc3c2s1`: 3.29 µM (active); `Cc1ccc(NC(=O)COc2ccc(Br)cc2C)cc1`: 9.27 µM (active); `COc1ccc(Oc2ncnc3c2oc2ccccc23)cc1`: 11.7 µM (active). Next, `O=C(NCc1ccccc1)c1cccc(COc2cc(Cl)ccc2Cl)c1`: 7.36 µM (active). In the case of `Cc1cc(C)c(C#N)c(SCC(=O)Nc2ccc3c(c2)OCO3)n1`, the Potency was 3.29 µM (active). Next, `CSc1c(C#N)c(N)c(C#N)c2c1COC(C)(C)C2`: 18.5 µM (active); `CC(=O)c1ccc(N2CCc3ccccc3C2)c([N+](=O)[O-])c1`: 9.27 µM (active); `CCn1c(COc2ccccc2C)nc2ccccc21`: 9.27 µM (active).

For `Cc1cccc(NC(=O)CCCc2ccccc2)c1`, the Potency was 7.36 µM (active).

Turning to `CN1CCc2c(sc3c2C(=O)NC(c2ccc(OC(=O)c4ccccc4)cc2)N3)C1` (stereo not drawn), the Potency was 9.27 µM (active). Regarding `CCCCNc1nc(N)nc(-c2cc(Cl)ccc2O)n1`, the Potency was 0.927 µM (active). With `COc1ccc(NC(=O)c2ccco2)c([N+](=O)[O-])c1`, the Potency is 7.36 µM (active). In the case of `Brc1c(CSc2nnc(-c3ccco3)o2)nc2ccccn12`, the Potency was 11.7 µM (active). Next, `COc1ccc(-c2nn(-c3ccccc3)cc2N)cc1`: 3.69 µM (active); `CCC1CCCCN1CCCNC(=O)c1ccc2nc(N3CCC(C)CC3)sc2c1` (stereo not drawn): 0.0656 µM (active).

On to `Cc1cccc(-n2ncc3c(N4CCC5(CC4)OCCO5)ncnc32)c1`, for which the Potency was 1.85 µM (active). In the case of `C(#Cc1ccccc1)Cn1nnc2ccccc21`, the Potency is 13.1 µM (active). Take `COc1cccc(N=Nc2c(N)[nH][nH]c2=O)c1`: the Potency is 7.36 µM (active).

`Cc1ccc2nc3c(cc(S(=O)(=O)c4ccccc4)c(=N)n3Cc3ccco3)c(=O)n2c1`: the Potency was 5.85 µM (active).

On to `Fc1ccc(/C=C/c2nnc(-c3cccs3)o2)cc1`, for which the Potency was 2.07 µM (active).

For the compound `CCc1ccc(NC(=O)c2ccccc2SC)cc1`, the Potency is 7.36 µM (active). As for `COc1cccc2cc(-c3nnc(Nc4c(F)cccc4F)s3)c(=O)oc12`, the Potency was 1.04 µM (active). In the case of `N#Cc1c(N2CCCC2)nsc1-c1ccccc1`, the Potency was 16.5 µM (active). Take `CCC(CC)C(=O)Nc1nnc(S(=O)(=O)N2c3ccccc3CC2C)s1` (stereo not drawn): the Potency was 2.61 µM (active). Regarding `CCCn1cnc2cc(NCc3ccc(Br)cc3)ccc21`, the Potency is 7.36 µM (active).

For `Cc1cccc(S(=O)(=O)Nc2ccc(-c3nc4ccc(C)cc4s3)cc2)c1`, the Potency is 2.07 µM (active).

In the case of `CN(C(=O)c1cccc(COc2ccc(Cl)cc2Cl)c1)c1ccccc1`, the Potency was 2.61 µM (active). For `COc1ccccc1-c1ccc(NC2CCCC2)nn1` the value was 13.1 µM (active); for `Cc1cccc2nc(COc3ccc(Cl)c4cccnc34)cn12`, 16.5 µM (active). Consider `CCCC(=O)OCC(=O)Nc1ccc(N=Nc2ccccc2)cc1`, for which the Potency was 3.69 µM (active).

As for `Cn1cccc1C(=O)OCc1cc(Cl)cc2c1OCOC2`, the Potency was 13.1 µM (active).

For `Cc1ccc(-n2nc3cc(C)c(NC(=S)NC(=O)/C=C/c4ccco4)cc3n2)cc1`, the Potency was 3.69 µM (active).

On to `Cn1c(COc2ccc(F)cc2)nc2ccccc21`, for which the Potency was 2.93 µM (active).

`O=[N+]([O-])c1ccccc1OCCCn1cnc2ccccc21`: the Potency is 2.93 µM (active). With `COc1ccccc1N=c1oc2cc(O)ccc2cc1C(=O)NCC1CCCO1` (stereo not drawn), the Potency was 9.27 µM (active). For `CCCCOc1ccc(-c2csc(N)n2)cc1[N+](=O)[O-]` the value was 1.47 µM (active); for `Cc1cccc2nc(CSc3nc4ccccc4o3)cn12`, 18.5 µM (active). Next, `CCC(=O)Nc1cc(C(=O)OCC(=O)c2ccccc2)ccc1C`: 1.85 µM (active); `COCC1CCN(C(=O)c2cc(COc3cc(C)c(Cl)c(C)c3)on2)C1` (stereo not drawn): 13.1 µM (active); `N/C(=N\OC(=O)COc1ccc(Cl)cc1Br)c1ccncc1`: 1.65 µM (active). For `Cn1c2ccccc2c(=O)c2ccc(-c3ccc4c(c3)OCO4)cc21`, the Potency is 1.04 µM (active). Next, `CCn1cnc2sc(-c3ccccc3)cc2c1=O`: 1.47 µM (active); `O=C(NNc1ncnc2ccccc12)c1cccc(Cl)c1`: 0.927 µM (active).

In the case of `CC(Cc1cccs1)NC(=O)c1cccc(Cl)c1` (stereo not drawn), the Potency is 6.56 µM (active). Next, `Cc1cc(OCc2cc(C(=O)N3CCCCCC3)no2)cc(C)c1Cl`: 5.85 µM (active); `O=C(Nc1ccc(-c2nc3ccccc3s2)c(OC(=O)c2ccccc2)c1)c1ccccc1`: 0.329 µM (active); `Clc1ccc(OCc2cn3cccnc3n2)c2ncccc12`: 14.7 µM (active). With `COc1ccccc1C(=O)OCc1cc(=O)n2c(C)csc2n1`, the Potency was 10.4 µM (active).

Consider `COc1ccc(OCC(=O)N/N=C(\C)c2cc3ccccc3o2)cc1`, for which the Potency is 18.5 µM (active). For `CC(C)(C)n1cnc2cc(NCc3ccc(Br)cc3)ccc21` the value was 4.14 µM (active). Next, `CCOC(=O)c1cc2c(=O)c3cc(C)ccc3oc2nc1C`: 1.04 µM (active); `Cc1ccc(OCCCSc2ncccn2)cc1C`: 14.7 µM (active); `COc1c2c(cc3oc(=O)ccc13)OC(C)(C)C=C2`: 18.5 µM (active). For `Cc1c(/C=C/C(=O)c2ccc(O)cc2)cnn1C` the value was 18.5 µM (active); for `O=[N+]([O-])c1ccc(/C=N/N2CCCCC2)cc1`, 5.21 µM (active); for `Cn1c(NC(=O)CCC2CCCCC2)cc(=O)n(C)c1=O`, 1.17 µM (active).

Regarding `Cc1c(C(=O)NC2CCCCC2)oc2ccc(F)cc12`, the Potency was 13.1 µM (active).

For the compound `CC(C)(C)C(=O)Nc1ccc(-c2nc3ccc(NC(=O)C(C)(C)C)cc3[nH]2)cc1`, the Potency is 0.414 µM (active). Turning to `CCCC(=O)N1c2ccc(-c3csc(N)n3)cc2CC1C` (stereo not drawn), the Potency was 1.85 µM (active).

As to `Cc1nc2ccccc2c(=O)n1/N=C/c1ccccc1Cl`, the Potency was 6.56 µM (active).

In the case of `O=C(NC1CCCCC1)c1ccc(-c2cccc([N+](=O)[O-])c2)o1`, the Potency is 1.31 µM (active). Next, `CCOC(=O)c1snc(C(=O)NC2CCCCC2)c1N`: 7.36 µM (active); `Cc1cc(NC(=S)Nc2ccc(C)c(Cl)c2)n[nH]1`: 7.36 µM (active). For `Cc1ccc2oc(C(=O)N3CCCCCC3)c(C)c2c1` the value was 6.56 µM (active). For the compound `Nc1nccc(/C=C/c2ccc(Cl)cc2)n1`, the Potency is 2.07 µM (active). Next, `O=c1[nH]c(COc2ccc(Cl)cc2Br)nc2ccccc12`: 3.29 µM (active).

The values above are taken from PubChem BioAssay AID2289 (National Center for Advancing Translational Sciences (NCATS), 2010).
